Assay results taken from PubChem BioAssay (Tox21).
Activity calls are given as the source filed them. The call rests on the fitted dose curve.

Biological target: Acetylcholinesterase (Homo sapiens) (UniProt P22303)
Experiment: Acetylcholinesterase (AChE) small molecule antagonists: enzyme-based qHTS assay (AID 1347397); further: nearly all actives have a fitted effect of over 55% in size
Conditions: Potency: AChE enzyme activity inhibition; series mostly up to 115 µM; activity change, negative = inhibition: at the top concentration
From the text: National Center for Advancing Translational Sciences [NCATS]
Division of Preclinical Innovation [DPI]
U.S. Environmental Protection Agency [EPA]
National Institutes of Environmental Health Sciences [NIEHS]
National Toxicology Program [NTP]
U.S. Food and Drug Administration [FDA]
Acetylcholinesterase (AChE) is the primary cholinesterase in the body that hydrolyzes a key neurotransmitter, acetylcholine. Inhibition of AChE activity can lead to neurotoxicity. The known inhibitors include organophosphorous pesticides (OP), chemical warfare agents, drugs, and various phytochemicals.
An enzyme-based assay with the recombinant human AChE and Amplite Colormetric acetylcholinesterase assay kit (AAT Bioquest, Sunnyvale, CA) was used to evaluate the chemicals in the Tox21 10K library that inhibit AChE activity. The assay uses 5, 5-dithiobis-(2-nitrobenzoic acid) (DTNB) to quantify the thiocholine produced from the hydrolysis of acetylthiocholine by AChE.
Tox21 Assay Protocol Summary:
For the enzyme-based AChE assay, recombinant human AChE (50 mU/mL) in 4 uL/well was dispensed into black, clear-bottom 1536-well plates using a Multidrop Combi dispenser (Thermo Scientific, MA). Then, 23 nL of compound or DMSO (vehicle control) was transferred into the assay plates by a Pintool Station (Wako Automation, CA). The plates were incubated for 30 min at room temperature, followed by the addition of 4 uL of colorimetric detection cocktail solution (DTNB, acetylthiocholine) into each well using a Flying Reagent Dispenser (Beckman Coulter, CA) and then 10 min incubation at room temperature.
On the % scale 0 is the no-effect control and ±100 the full control effect; potency means the concentration at half of the fitted maximal effect.

Chain of Acetylcholinesterase (Homo sapiens) (P22303 whole entry, looked up): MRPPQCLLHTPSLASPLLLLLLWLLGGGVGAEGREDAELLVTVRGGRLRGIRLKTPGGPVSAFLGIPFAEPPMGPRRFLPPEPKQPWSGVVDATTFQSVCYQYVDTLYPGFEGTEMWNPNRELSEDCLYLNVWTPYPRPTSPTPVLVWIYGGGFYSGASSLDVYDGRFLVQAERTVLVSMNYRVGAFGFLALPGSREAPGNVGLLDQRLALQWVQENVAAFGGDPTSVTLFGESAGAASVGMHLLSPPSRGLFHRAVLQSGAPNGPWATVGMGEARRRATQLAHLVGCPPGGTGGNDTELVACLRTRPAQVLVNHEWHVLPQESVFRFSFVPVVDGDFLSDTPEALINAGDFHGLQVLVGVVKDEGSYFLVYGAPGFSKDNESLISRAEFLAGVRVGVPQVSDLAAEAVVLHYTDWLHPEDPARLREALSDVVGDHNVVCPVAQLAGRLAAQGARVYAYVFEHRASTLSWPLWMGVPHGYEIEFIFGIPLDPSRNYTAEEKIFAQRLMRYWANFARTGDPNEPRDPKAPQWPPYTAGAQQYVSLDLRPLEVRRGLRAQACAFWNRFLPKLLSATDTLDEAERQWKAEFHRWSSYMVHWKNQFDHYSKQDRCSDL

**Q.** For `CN1C(=S)CN=C(c2ccccc2)c2cc(Cl)ccc21`, which “activity change, negative = inhibition” value is on record?
**A.** 1.62% [at 53 µM] (inactive)

**Q.** `CCOP(=O)(N=C1SCCS1)OCC` was tested. Which “activity change, negative = inhibition” value did it give?
**A.** -8.51% (inactive)

**Q.** How did the “activity change, negative = inhibition” value turn out when `O=S(=O)(O)C(F)(F)C(F)(F)C(F)(F)C(F)(F)C(F)(F)C(F)(F)F` was run?
**A.** 0.263% (inactive)

**Q.** With `Clc1cccc(N2CCNCC2)c1` as the compound, how does the “activity change, negative = inhibition” value read?
**A.** 3.48% [at 53 µM] (inactive)

**Q.** How did the “activity change, negative = inhibition” value turn out when `Cc1ncc2n1-c1ccc(Cl)cc1C(c1ccccc1F)=NC2` was run?
**A.** 0% [at 53 µM] (inactive)

**Q.** Which “activity change, negative = inhibition” value does the source give for `Fc1cc(Br)ccc1CBr` here?
**A.** 0.27% [at 53 µM] (inactive)

**Q.** With `CC1=C(C(=O)O)N2C(=O)[C@@H](N)[C@H]2SC1` as the compound, how does the activity change, negative = inhibition read?
**A.** 0.693% [at 23.6 µM] (inactive)

**Q.** With `N#CC(Cl)(Cl)Cl` as the compound, how does the “activity change, negative = inhibition” value read?
**A.** 0.709% (inactive)

**Q.** How did the “activity change, negative = inhibition” value turn out when `Cc1nnc2n1-c1sc(CCC(=O)N3CCOCC3)cc1C(c1ccccc1Cl)=NC2` was run?
**A.** 0.944% [at 53 µM] (inactive)

**Q.** `Nc1n[nH]c(N)n1` was tested. Which “activity change, negative = inhibition” value did it give?
**A.** -2.86% (inactive)

**Q.** How did the “activity change, negative = inhibition” value turn out when `COC(=O)C(c1ccccc1)C1CCCCN1` (stereo not given) was run?
**A.** 0.0037% (inactive)

**Q.** With `CN1CCC(N(Cc2ccccc2)c2ccccc2)CC1` as the compound, how does the “activity change, negative = inhibition” value read?
**A.** -0.135% [at 53 µM] (inactive)

**Q.** Which “activity change, negative = inhibition” value does the source give for `CC(C)COP(=O)(OCC(C)C)OCC(C)C` here?
**A.** 1.2% (inactive)

**Q.** How did the “activity change, negative = inhibition” value turn out when `CCOc1nc(C(Cl)(Cl)Cl)ns1` was run?
**A.** -9.92% (inactive)

**Q.** For `C#C[C@]1(O)C=C[C@H]2[C@@H]3CCC4=CC(=O)CC[C@@H]4[C@H]3CC[C@@]21CC`, which “activity change, negative = inhibition” value is on record?
**A.** 0.406% [at 53 µM] (inactive)

**Q.** How did the “activity change, negative = inhibition” value turn out when `OC(c1ccccc1)(c1ccccc1)C1CCNCC1` was run?
**A.** 0.554% [at 53 µM] (inactive)

**Q.** With `CCC(Cl)[N+](=O)[O-]` (stereo not given) as the compound, how does the “activity change, negative = inhibition” value read?
**A.** 0.409% (inactive)

**Q.** `CC(CC(C#N)(c1ccccc1)c1ccccc1)N(C)C` (stereo not given) was tested. Which “activity change, negative = inhibition” value did it give?
**A.** -0.21% (inactive)

**Q.** Which “activity change, negative = inhibition” value does the source give for `O=[N+]([O-])c1ccc2c3c(cccc13)CC2` here?
**A.** 0.206% (inactive)

**Q.** How did the “activity change, negative = inhibition” value turn out when `COc1cc(C[C@@H](C)N)c(OC)cc1C` was run?
**A.** -0.54% (inactive)

**Q.** For `CNC(=O)N(C)c1nc2ccccc2s1`, which “activity change, negative = inhibition” value is on record?
**A.** 0.132% (inactive)

**Q.** For `Nc1cc(Cl)ccc1O`, which “activity change, negative = inhibition” value is on record?
**A.** 0.408% (inactive)

**Q.** How did the Potency turn out when `CCOP(=S)(OCC)SCSP(=S)(OCC)OCC` was run?
**A.** 63.3 µM (active)

**Q.** How did the Potency turn out when `CCCSP(=O)(OCC)Oc1ccc(Br)cc1Cl` (stereo not given) was run?
**A.** 3.87 µM (active)

**Q.** With `CCOC(=O)C(c1c(O)c2ccccc2oc1=O)c1c(O)c2ccccc2oc1=O` as the compound, how does the “activity change, negative = inhibition” value read?
**A.** 0.538% [at 53 µM] (inactive)

**Q.** `O=C(Oc1ccc(Br)cc1)N1CCN2CCC1CC2` was tested. Which “activity change, negative = inhibition” value did it give?
**A.** 0.663% (inactive)

**Q.** For `CCCCc1c(C)nc(NCC)[nH]c1=O`, which “activity change, negative = inhibition” value is on record?
**A.** 1.77% (inactive)

**Q.** `Nc1ccccc1Cl` was tested. Which “activity change, negative = inhibition” value did it give?
**A.** -1.09% (inactive)

**Q.** `c1ccc(N2CCNCC2)cc1` was tested. Which “activity change, negative = inhibition” value did it give?
**A.** -0.0006% [at 53 µM] (inactive)

**Q.** `CCC(=O)C(CCN(C)C)(c1ccccc1)c1ccccc1` was tested. Which “activity change, negative = inhibition” value did it give?
**A.** -1.22% [at 53 µM] (inactive)

**Q.** For `CN1CCN(C(=O)O[C@H]2c3nccnc3C(=O)N2c2ccc(Cl)cn2)CC1`, which “activity change, negative = inhibition” value is on record?
**A.** 0.27% [at 53 µM] (inactive)

**Q.** How did the “activity change, negative = inhibition” value turn out when `O=C(O)C(Br)CBr` (stereo not given) was run?
**A.** 0.136% (inactive)

**Q.** `COc1cccc(C(=O)NN(C(=O)c2cc(C)cc(C)c2)C(C)(C)C)c1C` was tested. Which “activity change, negative = inhibition” value did it give?
**A.** -3.06% (inactive)

**Q.** How did the “activity change, negative = inhibition” value turn out when `CNCC(=O)c1ccc(O)c(O)c1` was run?
**A.** -1.05% [at 53 µM] (inactive)

**Q.** Which “activity change, negative = inhibition” value does the source give for `CC(C)CC#N` here?
**A.** -2.33% (inactive)

**Q.** With `CC(C)(C)NCC(O)c1cc(Cl)c(N)c(Cl)c1` (stereo not given) as the compound, how does the “activity change, negative = inhibition” value read?
**A.** 0% [at 53 µM] (inactive)

**Q.** For `CC(=O)C(Cl)Cl`, which “activity change, negative = inhibition” value is on record?
**A.** 1.5% (inactive)

**Q.** How did the “activity change, negative = inhibition” value turn out when `COP(=S)(OC)Oc1ccc(S(N)(=O)=O)cc1` was run?
**A.** 1.62% [at 53 µM] (inactive)

**Q.** With `Clc1ccccc1N1CCNCC1` as the compound, how does the “activity change, negative = inhibition” value read?
**A.** -1.05% [at 53 µM] (inactive)

**Q.** How did the “activity change, negative = inhibition” value turn out when `CCCSC(=O)Cl` was run?
**A.** 0.817% (inactive)
